This passage reports outcome and AC50 results from PubChem BioAssay (EPA / NIEHS).

A structure can be active in one record and inactive in another. The source made the active and inactive calls. The calls were made as follows: active = hit-call score of the fitted dose curve at least 0.9, where 1 is the maximum; inactive = score below 0.9.

A short description of one assay: ATG_TCF_b_cat_CIS: Attagene CIS-FACTORIAL HepG2 Assay for human T-Cell-Factor with beta-catenin (TCF/b-cat) (AID 2282965). As to conditions: HepG2 TCF/beta-catenin cis-reporter transcription, actives raise or lower the signal. The procedure, abridged: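 Using capillary electrophoresis as the read-out, labelled reporter cDNA fragments from transiently transfected HepG2 were sized and quantified. Exposure lasted 24 hours; activity in either direction was referenced to DMSO.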
In the case of `COc1nc(NC(C)C)nc(NC(C)C)n1`, the call was inactive.
For the compound `Oc1ccccc1-c1ccccc1`, the call was inactive.
The same measure, in the same setting: the entry for `COc1nc(C)nc(NC(=O)NS(=O)(=O)c2ccccc2Cl)n1` is “inactive”; for `CCOC(=O)CC(SP(=S)(OC)OC)C(=O)OCC` (configuration not stated) it is “inactive”; for `CCCCC(CC)COC(=O)c1ccccc1C(=O)OCC(CC)CCCC` (configuration not stated) it is “inactive”.
The same measure, in the same setting: the value for `COc1nc(C)nc(NC(=O)NS(=O)(=O)c2ccccc2CCC(F)(F)F)n1` was “inactive”; that for `COc1ccc(C(c2ccc(OC)cc2)C(Cl)(Cl)Cl)cc1` was “inactive”.
For the compound `CNC(=S)S`, the AC50 was 168 µM (active) and the compound was classed as inactive.
For the compound `COP(=S)(OC)Oc1nc(Cl)c(Cl)cc1Cl`, the call was inactive.
Same read-out and setting: the value for `COC(=O)N(OC)c1ccccc1COc1ccn(-c2ccc(Cl)cc2)n1` was “inactive”; that for `N#Cc1nn(-c2c(Cl)cc(C(F)(F)F)cc2Cl)c(N)c1S(=O)C(F)(F)F` (configuration not stated) was “inactive”.
The same measure, in the same setting: the entry for `C=CCC1=C(C)[C@@H](OC(=O)[C@@H]2[C@@H](C=C(C)C)C2(C)C)CC1=O` is “inactive”.
Consider `CCCC1COC(Cn2cncn2)(c2ccc(Cl)cc2Cl)O1` (configuration not stated), for which the result was inactive.
On the same count and under the same terms, the value for `CO/C=C(/C(=O)OC)c1ccccc1Oc1cc(Oc2ccccc2C#N)ncn1` was “inactive”.
Same read-out and setting: the entry for `CON(C)C(=O)Nc1ccc(Cl)c(Cl)c1` is “inactive”; for `CCCCNC(=O)n1c(NC(=O)OC)nc2ccccc21` it is “inactive”.
The same measure, in the same setting: the entry for `CCCCOC(=O)c1ccccc1C(=O)OCCCC` is “inactive”.
As for `COC(=O)c1ccccc1C(=O)OC`, the compound was classed as inactive.
`CCCCNC(=O)OCC#CI`: the AC50 is 26.8 µM (active) and the compound was classed as inactive.
Take `CC(C)(C)c1ccc(CSc2cnn(C(C)(C)C)c(=O)c2Cl)cc1`: the call was inactive.
Turning to `C=CCC1=C(C)C(OC(=O)C2C(C=C(C)C)C2(C)C)CC1=O` (configuration not stated), the AC50 was 48.8 µM (active) [middle of 5 runs] and the compound was classed as inactive.
As for `COC(=O)C=C(C)OP(=O)(OC)OC`, the result was inactive.
On the same count and under the same terms, the entry for `CC(C)C1(C)N=C(c2nc3ccccc3cc2C(=O)O)NC1=O` (configuration not stated) is “inactive”; for `CCCN(CCC)c1c([N+](=O)[O-])cc(S(N)(=O)=O)cc1[N+](=O)[O-]` it is “inactive”; for `CCc1nn(C)c(C(=O)NCc2ccc(C(C)(C)C)cc2)c1Cl` it is “inactive”.
On the same count and under the same terms, the value for `OC(c1ccc(Cl)cc1)(c1cncnc1)c1ccccc1Cl` (configuration not stated) was “inactive”.

Another assay can be described thus: ATG_TAL_CIS: Attagene CIS-FACTORIAL HepG2 Assay for human TAL Basal Promoter (AID 2282966).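 Also: background control endpoint measuring basal TAL promoter reporter mRNA not a specific factor.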 As to conditions: HepG2 Attagene cis-factorial TAL promoter reporter; actives raise or lower the signal. The procedure, abridged:
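Transiently transfected HepG2 (cis-regulated reporter units), 24 h treatment, mRNA read by fluorescent CE after RT-PCR; bidirectional fit, DMSO baseline.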
Consider `COc1nc(NC(C)C)nc(NC(C)C)n1`, for which the compound was called inactive.
The same measure, in the same setting: the entry for `Oc1ccccc1-c1ccccc1` is “inactive”; for `COc1nc(C)nc(NC(=O)NS(=O)(=O)c2ccccc2Cl)n1` it is “inactive”.
Regarding `CCOC(=O)CC(SP(=S)(OC)OC)C(=O)OCC` (configuration not stated), the AC50 is 0.00921 µM (active) and the call was inactive.
As for `CCCCC(CC)COC(=O)c1ccccc1C(=O)OCC(CC)CCCC` (configuration not stated), the compound was classed as inactive.
The same measure, in the same setting: the entry for `COc1nc(C)nc(NC(=O)NS(=O)(=O)c2ccccc2CCC(F)(F)F)n1` is “inactive”.
In the case of `COc1ccc(C(c2ccc(OC)cc2)C(Cl)(Cl)Cl)cc1`, the outcome was inactive.
In the case of `CNC(=S)S`, the outcome was inactive.
`COP(=S)(OC)Oc1nc(Cl)c(Cl)cc1Cl`: the compound was classed as inactive.
For `COC(=O)N(OC)c1ccccc1COc1ccn(-c2ccc(Cl)cc2)n1`, the result was inactive.
Still for that read-out and setting: the value for `N#Cc1nn(-c2c(Cl)cc(C(F)(F)F)cc2Cl)c(N)c1S(=O)C(F)(F)F` (configuration not stated) was “inactive”.
Same read-out and setting: the value for `C=CCC1=C(C)[C@@H](OC(=O)[C@@H]2[C@@H](C=C(C)C)C2(C)C)CC1=O` was “inactive”.
Still for that read-out and setting: the value for `CCCC1COC(Cn2cncn2)(c2ccc(Cl)cc2Cl)O1` (configuration not stated) was “inactive”; that for `CO/C=C(/C(=O)OC)c1ccccc1Oc1cc(Oc2ccccc2C#N)ncn1` was “inactive”.
For `CON(C)C(=O)Nc1ccc(Cl)c(Cl)c1`, the outcome was inactive.
The same measure, in the same setting: the entry for `CCCCNC(=O)n1c(NC(=O)OC)nc2ccccc21` is “inactive”.
On the same count and under the same terms, the entry for `CCCCOC(=O)c1ccccc1C(=O)OCCCC` is “inactive”.
For `COC(=O)c1ccccc1C(=O)OC`, the call was inactive.
The same measure, in the same setting: the entry for `CCCCNC(=O)OCC#CI` is “inactive”; for `CC(C)(C)c1ccc(CSc2cnn(C(C)(C)C)c(=O)c2Cl)cc1` it is “inactive”.
`C=CCC1=C(C)C(OC(=O)C2C(C=C(C)C)C2(C)C)CC1=O` (configuration not stated): the AC50 was 105 µM (active) and the compound was classed as inactive.
In the case of `COC(=O)C=C(C)OP(=O)(OC)OC`, the call was inactive.
The same measure, in the same setting: the entry for `CC(C)C1(C)N=C(c2nc3ccccc3cc2C(=O)O)NC1=O` (configuration not stated) is “inactive”.
Same read-out and setting: the entry for `CCCN(CCC)c1c([N+](=O)[O-])cc(S(N)(=O)=O)cc1[N+](=O)[O-]` is “inactive”; for `CCc1nn(C)c(C(=O)NCc2ccc(C(C)(C)C)cc2)c1Cl` it is “inactive”.
Take `OC(c1ccc(Cl)cc1)(c1cncnc1)c1ccccc1Cl` (configuration not stated): the result was inactive.

A further assay is described as follows: ATG_TGFb_CIS: Attagene CIS-FACTORIAL HepG2 Assay for human Transforming Growth Factor (TGF) (AID 2282967). As to conditions: HepG2 Attagene CIS TGFb reporter, mRNA transcription; actives raise or lower the signal. The procedure, abridged: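 Cells were dosed for 24 hours, after which total RNA was reverse-transcribed and reporter sequences amplified, labeled and sized by capillary electrophoresis. Activity was fitted in both directions against DMSO.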
Regarding `COc1nc(NC(C)C)nc(NC(C)C)n1`, the compound was classed as inactive.
Turning to `Oc1ccccc1-c1ccccc1`, the AC50 is 87.5 µM (active) and the outcome was inactive.
In the case of `COc1nc(C)nc(NC(=O)NS(=O)(=O)c2ccccc2Cl)n1`, the result was inactive.
On the same count and under the same terms, the value for `CCOC(=O)CC(SP(=S)(OC)OC)C(=O)OCC` (configuration not stated) was “inactive”; that for `CCCCC(CC)COC(=O)c1ccccc1C(=O)OCC(CC)CCCC` (configuration not stated) was “inactive”; that for `COc1nc(C)nc(NC(=O)NS(=O)(=O)c2ccccc2CCC(F)(F)F)n1` was “inactive”.
On the same count and under the same terms, the value for `COc1ccc(C(c2ccc(OC)cc2)C(Cl)(Cl)Cl)cc1` was “inactive”; that for `CNC(=S)S` was “inactive”; that for `COP(=S)(OC)Oc1nc(Cl)c(Cl)cc1Cl` was “inactive”.
In the case of `COC(=O)N(OC)c1ccccc1COc1ccn(-c2ccc(Cl)cc2)n1`, the outcome was inactive.
Take `N#Cc1nn(-c2c(Cl)cc(C(F)(F)F)cc2Cl)c(N)c1S(=O)C(F)(F)F` (configuration not stated): the outcome was inactive.
For the compound `C=CCC1=C(C)[C@@H](OC(=O)[C@@H]2[C@@H](C=C(C)C)C2(C)C)CC1=O`, the compound was classed as inactive.
The same measure, in the same setting: the value for `CCCC1COC(Cn2cncn2)(c2ccc(Cl)cc2Cl)O1` (configuration not stated) was “inactive”.
For `CO/C=C(/C(=O)OC)c1ccccc1Oc1cc(Oc2ccccc2C#N)ncn1`, the compound was called inactive.
Regarding `CON(C)C(=O)Nc1ccc(Cl)c(Cl)c1`, the result was inactive.
Still for that read-out and setting: the value for `CCCCNC(=O)n1c(NC(=O)OC)nc2ccccc21` was “inactive”.
Turning to `CCCCOC(=O)c1ccccc1C(=O)OCCCC`, the AC50 was 65.8 µM (active) and the result was inactive.
As for `COC(=O)c1ccccc1C(=O)OC`, the compound was classed as inactive.
Regarding `CCCCNC(=O)OCC#CI`, the AC50 is 25.4 µM (active) and the outcome was inactive.
Consider `CC(C)(C)c1ccc(CSc2cnn(C(C)(C)C)c(=O)c2Cl)cc1`, for which the outcome was inactive.
`C=CCC1=C(C)C(OC(=O)C2C(C=C(C)C)C2(C)C)CC1=O` (configuration not stated): the AC50 is 178 µM (active) and the call was inactive.
Regarding `COC(=O)C=C(C)OP(=O)(OC)OC`, the outcome was inactive.
Still for that read-out and setting: the value for `CC(C)C1(C)N=C(c2nc3ccccc3cc2C(=O)O)NC1=O` (configuration not stated) was “inactive”; that for `CCCN(CCC)c1c([N+](=O)[O-])cc(S(N)(=O)=O)cc1[N+](=O)[O-]` was “inactive”; that for `CCc1nn(C)c(C(=O)NCc2ccc(C(C)(C)C)cc2)c1Cl` was “inactive”.
Still for that read-out and setting: the value for `OC(c1ccc(Cl)cc1)(c1cncnc1)c1ccccc1Cl` (configuration not stated) was “inactive”.
